Reference: PubChem BioAssay (EPA / NIEHS)
Where “and” joins values, the source holds several entries; their conditions need not be identical. Equal entries are not always repeated. Results filed as inconclusive are left out. A structure can be active in one record and inactive in another. Calls of active or inactive are those of the source. How the source made its calls, unless noted: active means hit-call score of the fitted dose curve at least 0.9, where 1 is the maximum; inactive means score below 0.9.

Legend:
[1] = target: Estrogen receptor (Homo sapiens) (UniProt P03372); assay: CCTE_Deisenroth_AIME_384WELL_LUC_Active: CCTE's 384-well Estrogen Receptor Transactivation Assay with AIME metabolic competence (ERTA luciferase; metabolism positive), Deisenroth Lab (AID 2284030; active means hit-call score of the fitted dose curve at least 0.9, where 1 is the maximum)
Chain of Estrogen receptor (Homo sapiens) (P03372 whole entry, looked up): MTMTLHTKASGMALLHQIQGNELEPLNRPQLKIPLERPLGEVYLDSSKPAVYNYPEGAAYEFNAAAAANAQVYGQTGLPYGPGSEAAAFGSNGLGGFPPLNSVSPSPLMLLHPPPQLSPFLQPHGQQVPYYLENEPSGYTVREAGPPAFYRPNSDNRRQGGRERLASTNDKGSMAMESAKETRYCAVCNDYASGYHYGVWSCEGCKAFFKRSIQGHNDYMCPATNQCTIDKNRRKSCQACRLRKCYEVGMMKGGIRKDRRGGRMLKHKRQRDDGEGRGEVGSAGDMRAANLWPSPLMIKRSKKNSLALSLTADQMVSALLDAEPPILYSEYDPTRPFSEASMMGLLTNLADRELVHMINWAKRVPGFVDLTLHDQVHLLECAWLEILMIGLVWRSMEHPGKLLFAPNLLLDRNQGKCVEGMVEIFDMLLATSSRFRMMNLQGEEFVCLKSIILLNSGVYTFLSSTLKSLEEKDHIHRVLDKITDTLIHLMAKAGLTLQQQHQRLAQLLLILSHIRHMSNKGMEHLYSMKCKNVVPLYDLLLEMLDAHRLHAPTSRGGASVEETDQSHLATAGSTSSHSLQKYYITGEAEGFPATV
Method in brief: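 Estrogenic luciferase signal in VM7Luc4E2 cells is measured at 24 hour, after chemicals have been preconditioned 2 hours with PB/BNF-induced rat hepatic S9 in alginate. Gain of signal is fitted relative to 17beta-estradiol, across 0.002 - 200 uM.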

[2] = CCTE_Deisenroth_AIME_384WELL_CTox_Active: Cytotoxicity Assessment (CTOX) in CCTE's 384-well Estrogen Receptor Transactivation Assay with AIME metabolic competence (metabolism positive), Deisenroth Lab (AID 2284037; active means hit-call score of the fitted dose curve at least 0.9, where 1 is the maximum;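 further: chemicals first conditioned 2 h by alginate-bound induced rat liver S9 before cells; activity means signal loss indicating cell death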)
Method in brief: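 Chemicals pre-incubated 2 hours with alginate-immobilised phenobarbital/beta-naphthoflavone-induced male Sprague Dawley rat liver S9, then conditioned medium applied 24 hour to VM7Luc4E2 cells. Viability by fluorogenic protease substrate; 10-point series 0.002 - 200 uM.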

[3] = target: Estrogen receptor (Homo sapiens) (UniProt P03372); assay: CCTE_Deisenroth_AIME_384WELL_LUC_Inactive: CCTE's 384-well Estrogen Receptor Transactivation Assay without AIME metabolic competence (ERTA luciferase; metabolism negative), Deisenroth Lab (AID 2284038; active means hit-call score of the fitted dose curve at least 0.9, where 1 is the maximum;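 further: VM7Luc4E2 breast cells given medium preincubated 2 h with S9-free microspheres; hits raise estrogen receptor luciferase signal so potencies reflect agonists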)
Method in brief: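 Metabolism-negative mode: chemicals (10-point, 0.002–200 uM) held 2 h with alginate-water microspheres, then conditioned medium applied to VM7Luc4E2 cells for 24 h. Luciferase induction referenced to 17beta-estradiol.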

[4] = target: Estrogen receptor (Homo sapiens) (UniProt P03372); assay: CCTE_Deisenroth_AIME_384WELL_LUC_Shift: CCTE's 384-well Estrogen Receptor Transactivation Assay with AIME metabolic competence data shift (ERTA luciferase; difference in metabolism positive and negative), Deisenroth Lab (AID 2284041);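 further: shift is response with S9 minus without S9 so positive means metabolism raised ER signal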
Method in brief: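 Chemicals (0.002–200 uM, 10 points) pre-incubated 2 h with alginate-encapsulated induced male Sprague Dawley rat liver S9 or S9-free, then medium applied 24 h to VM7Luc4E2 cells; luciferase. Endpoint is per-concentration difference, S9-positive minus negative.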

DIO2 (gene 1734) = assay: CCTE_GLTED_hDIO2: CCTE's human Deiodinase 2 (DIO2) Inhibition Assay, Great Lakes Toxicology and Ecology Division (GLTED) Lab (AID 2284050; active means hit-call score of the fitted dose curve at least 0.9, where 1 is the maximum)
Method in brief: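 Cell-free human DIO2 incubated 3 h with chemical; liberated iodide quantified by Sandell-Kolthoff absorbance. Triplicate plates; loss of signal fitted vs DMSO.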

[5] = CCTE_Shafer_MEA_dev_firing_rate_mean: CCTE's Neural Network Formation Assay for Mean Firing Rate, Shafer Lab (AID 2284031)
Method in brief: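 Primary rat cortical neurons on 48-well MEA plates, exposed from plating day 0 with dosing renewed on DIV 5 and 9. Mean well firing rate over active electrodes, recorded days 5, 7, 9, 12, summarised as trapezoidal AUC.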

[6] = CCTE_Shafer_MEA_dev_per_burst_spike_percent: CCTE's Neural Network Formation Assay for Percent of Spikes in a Burst, Shafer Lab (AID 2284032);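 on AC50: fitted as a decrease in burst spike percentage below DMSO baseline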
Method in brief: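 Rat primary cortical neurons on 16-electrode MEA wells, dosed from plating day 0 for 12 days with renewal on DIV 5 and 9; spikes-in-bursts percentage averaged over bursting electrodes, collapsed as AUC across days 5, 7, 9, 12; loss direction versus DMSO.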

[7] = CCTE_Shafer_MEA_dev_active_electrodes_number: CCTE's Neural Network Formation Assay for Number of Active Electrodes, Shafer Lab (AID 2284040; active means hit-call score of the fitted dose curve at least 0.9, where 1 is the maximum;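 on AC50: potency for loss of active electrodes versus DMSO so lower counts are hits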)
Method in brief: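 Primary rat cortical neurons on 16-electrode MEA wells, exposed from day 0 through day 12 with compound renewed at DIV 5 and 9 feeds. Active electrodes (mean firing ≥5 spikes/min) counted at DIV 5, 7, 9, 12; trapezoidal AUC across days, loss-of-signal versus DMSO.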

[8] = CCTE_Shafer_MEA_dev_burst_rate: CCTE's Neural Network Formation Assay for Burst Rate, Shafer Lab (AID 2284042)
Method in brief: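 Cells plated, treated day 0; recorded DIV 5, 7, 9, 12; fed and re-treated DIV 5, 9. Endpoint: bursts per recording time, active-electrode well mean, trapezoidal AUC, fitted in decreasing direction against DMSO baseline.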

[9] = CCTE_Shafer_MEA_dev_per_burst_interspike_interval: CCTE's Neural Network Formation Assay for Burst Interspike Interval, Shafer Lab (AID 2284044);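 further: mean spike spacing inside bursts as AUC over recordings on days 5 7 9 12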
Method in brief: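 Spontaneous activity of maturing rat cortical networks is recorded on DIV 5, 7, 9 and 12 under chronic compound exposure beginning at plating. Endpoint: burst interspike interval well-mean, collapsed into trapezoidal AUC and fitted in the negative direction relative to DMSO.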

[10] = CCTE_Shafer_MEA_dev_burst_duration_mean: CCTE's Neural Network Formation Assay for Mean Burst Duration, Shafer Lab (AID 2284045)
Method in brief: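 Primary rat cortical neurons on 48-well 16-electrode MEA plates, exposed from day 0 with renewal at DIV 5 and 9; spontaneous activity recorded on days 5, 7, 9, 12. Well-mean burst duration across bursting electrodes, collapsed as trapezoidal AUC; DMSO baseline.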

[11] = CCTE_Shafer_MEA_dev_interburst_interval_mean: CCTE's Neural Network Formation Assay for Mean Interburst Interval, Shafer Lab (AID 2284046);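 further: well-mean interburst interval of bursting electrodes as AUC over four recording days; curve fitted for decrease in interburst interval relative to DMSO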
Method in brief: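 Developing rat cortical networks on 48-well MEAs receive compound from the day of plating. Burst intervals from each active electrode are averaged per well, and AUC over the recording days is fitted in the negative direction against DMSO.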

[12] = CCTE_Shafer_MEA_dev_inter_network_spike_interval_mean: CCTE's Neural Network Formation Assay for Mean Inter-network Spike Interval, Shafer Lab (AID 2284047);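 on AC50: potency for a decrease in mean inter-network spike interval below DMSO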
Method in brief: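 Rat cortical cultures, 1.5 x 10^5 cells/well on 48-well MEA plates; continuous exposure days 0–12, medium and compound refreshed DIV 5, 9. Mean time between consecutive network-spike peaks; AUC across DIV 5/7/9/12; DMSO baseline, negative fitting direction.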

[13] = CCTE_Shafer_MEA_dev_network_spike_number: CCTE's Neural Network Formation Assay for Number of Network Spikes, Shafer Lab (AID 2284048)
Method in brief: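 Primary rat cortical neurons on PEI/laminin 48-well MEA plates, dosed from plating day 0 for 12 days, renewed at DIV 5 and 9. Network spike counts recorded DIV 5, 7, 9, 12, collapsed as trapezoidal AUC; DMSO baseline.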

[14] = CCTE_Shafer_MEA_dev_network_spike_peak: CCTE's Neural Network Formation Assay for Mean Number of Electrodes in Network Spike, Shafer Lab (AID 2284049);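 on AC50: fitted for loss of signal meaning fewer electrodes in network spikes than DMSO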
Method in brief: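 Network-spike peak electrode count from recordings on days 5, 7, 9 and 12 was combined as trapezoidal area under the curve. Rat cortical cultures were treated continuously from plating, with compound renewed at each feed (DIV 5, 9); fits versus DMSO.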

[15] = CCTE_Shafer_MEA_dev_spike_duration_mean: CCTE's Neural Network Formation Assay for Mean Spike Duration, Shafer Lab (AID 2284051);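 further: mean network spike duration pooled as area under curve over DIV 5 to 12 recordings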;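 on AC50: potency for a decrease in mean network spike duration versus DMSO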
Method in brief: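 Readout is the average length of network spikes, clustered firing across electrodes, summed over DIV 5, 7, 9 and 12 as area under the curve. Neurons from rat cortex developed networks on MEA plates under continuous 12-day exposure.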

[16] = CCTE_Shafer_MEA_dev_network_spike_duration_std: CCTE's Neural Network Formation Assay for Standard Deviation of Network Spike Duration, Shafer Lab (AID 2284052);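 further: area under curve of spike duration SD across recording days 5 to 12; hits are decreases in network spike duration SD versus DMSO vehicle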
Method in brief: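 Read-out is the trapezoidal area-under-the-curve across recordings made on days 5, 7, 9 and 12, fitted in the negative direction against DMSO baseline. Neurons were primary rat cortical cells treated from day 0, with treatment renewed at each feed.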

[17] = CCTE_Shafer_MEA_dev_bursting_electrodes_number: CCTE's Neural Network Formation Assay for Number of Bursting Electrodes, Shafer Lab (AID 2284043; active means hit-call score of the fitted dose curve at least 0.9, where 1 is the maximum;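 on AC50: potency is for loss of bursting electrodes relative to DMSO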)
Method in brief: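 Primary rat cortical neurons plated on 16-electrode MEA wells, exposed from day 0 with compound renewed at DIV 5 and 9. Electrodes bursting ≥1 burst per 2 min counted on days 5, 7, 9 and 12; trapezoidal AUC across days, fitted for loss versus DMSO.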

[18] = CCTE_Shafer_MEA_dev_per_network_spike_spike_number_mean: CCTE's Neural Network Formation Assay for Mean Number of Spikes in a Network Spike, Shafer Lab (AID 2284053);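 on AC50: fitted as decrease in spikes per network spike relative to DMSO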
Method in brief: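 Continuous twelve-day exposure of developing rat cortical networks grown over 16 microelectrodes per well; spontaneous firing is captured at four time points, and the per-network-spike spike number is integrated over development by trapezoidal AUC.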

[19] = CCTE_Deisenroth_AIME_384WELL_CTox_Inactive: Cytotoxicity Assessment (CTOX) in CCTE's 384-well Estrogen Receptor Transactivation Assay without AIME metabolic competence (metabolism negative), Deisenroth Lab (AID 2284039; active means hit-call score of the fitted dose curve at least 0.9, where 1 is the maximum;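 further: cell viability via live-cell protease substrate cleaved to fluorescent probe; cells exposed 24 h to medium preincubated 2 h with alginate-water beads without S9; loss of fluorescence signal means loss of viability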)
Method in brief: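 Metabolism-negative arm: chemicals (10-point, 0.002 - 200 uM) preincubated 2 h with alginate-water lids, medium moved onto VM7Luc4E2 cells for 24 h. Fluorescent live-cell protease readout; bidirectional curve fit.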

Measured: AC50

CCCCOC(=O)[C@@H](C)Oc1ccc(Oc2ccc(C(F)(F)F)cn2)cc1
inactive: [1] | [2] | [3] | [4]

CC(=O)S[C@@H]1CC2=CC(=O)CC[C@]2(C)[C@H]2CC[C@@]3(C)[C@@H](CC[C@@]34CCC(=O)O4)[C@H]12
active: DIO2 (gene 1734) 26.1 µM

S=C([S-])NCCNC(=S)[S-].[Mn+2]
active: [12] 1.19 µM
not listed: [1] | [2] | [3] | [4] | DIO2 (gene 1734) | [17] | [18] | [19]
inactive: all other assays above

CCN(CC)C(=O)c1cccc(C)c1
active: [7] 19.5 µM
not listed: [2] | DIO2 (gene 1734) | [19]
inactive: all other assays above

CCCCOCCOCCOCc1cc2c(cc1CCC)OCO2
active: [6] 10 µM | [17] 15.9 µM | [14] 16.9 µM
not listed: [1] | [2] | [3] | [4] | DIO2 (gene 1734) | [19]
inactive: all other assays above

CCOC(=O)COc1cc(-n2ncc(C(F)(F)F)c(C)c2=O)c(F)cc1Cl
inactive: [1] | [2] | [3] | [19] | [4]

CCCN(CCC)C(=O)SCC
not listed: [1] | [2] | [3] | [4] | DIO2 (gene 1734) | [19]
inactive: all other assays above

COCCO
not listed: [1] | [2] | [3] | [4] | DIO2 (gene 1734) | [19]
inactive: all other assays above

O=C(Nc1ccc([N+](=O)[O-])cc1Cl)c1cc(Cl)ccc1O
inactive: [1] | [2] | [4]

O=C(c1ccc(O)cc1O)c1ccc(O)cc1O
active: [1] 6.67 µM | [3] 6.69 µM
inactive: [2] | [19] | [4]

CC(C)(c1ccc(O)cc1)c1ccc(O)cc1
inactive: [5] | [6] | [7] | [8] | [17] | [9] | [10] | [11] | [12] | [13] | [14] | [15] | [16] | [18]
active: [6] 15 µM | [7] 15 µM | [17] 9.89 µM and 15 µM | [14] 20.8 µM | [15] 15 µM | [18] 15 µM

CCCN(CCC)c1c([N+](=O)[O-])cc(C(F)(F)F)c(N)c1[N+](=O)[O-]
active: DIO2 (gene 1734) 20 µM

OB(O)O
not listed: [1] | [2] | [3] | [4] | DIO2 (gene 1734) | [19]
inactive: all other assays above

CCOC(=O)C(C)Oc1ccc(Oc2nc3ccc(Cl)cc3o2)cc1 (configuration not stated)
active: DIO2 (gene 1734) 44.6 µM

c1ccc2[nH]c(-c3cscn3)nc2c1
active: [1] 30.5 µM | [3] 2.7 µM | [4] 0.482 µM
inactive: [2] | [19]

CC(=O)[C@H]1CC[C@H]2[C@@H]3CCC4=CC(=O)CC[C@]4(C)[C@H]3CC[C@]12C
inactive: [2]
active: [19] 27.4 µM

CCCCOC(=O)C(C)Oc1ccc(Oc2ccc(C(F)(F)F)cn2)cc1 (configuration not stated)
inactive: [1] | [2] | [3] | [19] | [4]
